MCF10A rerep: DNA re-replication induction in MCF 10a cells. MCF 10A DNA re-replication, Hoechst nuclear intensity, 48 h. 350,000 compounds, 2.9% hits. Potency, µM (doses to about 46.1 µM), inactives show at the highest dose activity, positive = re-replication, actives largely listed as activators; further: % of control where 0% means no effect; nearly all actives have a fitted effect of over 50% in size
KB-3-1 cytotox: KB-3-1 parental cell cytotoxicity; KB-3-1 viability, CellTiter-Glo ATP luminescence, 72 h; Potency, µM (series often up to 46.1 µM), most hits filed as cytotoxic; 400,000 compounds, 1.4% hits; AID 1347075; further: on the % scale 0 is the no-effect control and ±100 the full control effect; nearly all actives have a fitted effect of over 60% in size
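Luminescent ATP read-out (CellTiter-Glo) measures survival of drug-naive KB-3-1 cells after 72 h compound exposure at 37 °C. Titration series was screened from lowest to highest concentration, with DMSO vehicle plates as background controls.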
HT1080 IDH1KD tx: kills HT-1080 cells with IDH1 knockdown; HT-1080 IDH1 knockdown viability, ATP luminescence, 48 h; Potency, µM (highest dose often 46.1 µM), inactives show at the top dose activity, negative = toxicity, most hits filed as cytotoxic; 360,000 compounds, 2% hits; AID 686971;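 further: 0% = DMSO wells and -100% = cell-free medium wells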
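Cytotoxicity counter-line: IDH1KD HT-1080, 48 h, CellTiter-Glo. Curves classed by r2, magnitude and activity.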
KB-V1 MDR tox: kills drug-selected multidrug resistant KB-V1 cells; 400,000 compounds, 3.4% hits; KB-V1 MDR cells viability, CellTiter-Glo, 72 h; Potency, µM (series often up to 46.1 µM), usual class: cytotoxic; AID 1347076; further: on the % scale 0 is the no-effect control and ±100 the full control effect; nearly all actives have a fitted effect of over 60% in size
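Compound-treated KB-V1 multidrug-resistant cells, 72 h, 37 degrees C; viability by CellTiter-Glo. Fitted qHTS curves give the values.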
SW480 rerep: DNA re-replication induction in SW480 cells | SW480 DNA re-replication, Hoechst DNA content imaging, 48 h | Potency, µM (titrated, usually from 46.1 µM), for inactives: at the highest dose re-replication activation, most hits filed as activators | 340,000 compounds, 1.8% hits; further: % of control where 0% means no effect; nearly all actives have a fitted effect of over 55% in size
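Image-based DNA-content assay: after two days of treatment, nuclei were labelled with the DNA dye Hoechst and imaged, and hits were compounds raising the count of nuclei showing high fluorescence intensity.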
HT1080-NT tox: kills 2HG-producing HT-1080-NT fibrosarcoma cells; Potency, µM (highest dose often 46.1 µM), inactives show at the top dose activity, negative = less viability, most hits filed as cytotoxic; AID 686970; HT-1080-NT fibrosarcoma viability, CellTiter-Glo ATP luminescence, 48 h; 360,000 compounds, 1.6% hits;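 further: NT is the 2HG producing partner of a matched IDH1 knockdown line; 0% = DMSO-treated cells and -100% = media-only wells without cells; nearly all actives have a fitted effect of over 55% in size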
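Viability of the 2HG-overproducing fibrosarcoma line after 48 hours of compound exposure at 37 degrees C was determined by luminescence with CellTiter-Glo, and concentration-effect curves were then fitted and categorized.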
Numbers without * were called inactive; i = inactive; ? = inconclusive; / = not tested or not shown; ! = a repeat was not active. Shown are actives, neighbours in structure and some others; about 8% of the full set was active somewhere. The call rests on the fitted dose curve; in most records, active means well fitted curve in the direction sought with a large enough effect; inconclusive means small, poorly fitted or top-dose-only effect, or another doubt; inactive means no such curve, though single readings can be large; an effect the other way counts as inactive or inconclusive. Potency means the concentration at half of the fitted maximal effect.

SMILES	MCF10A rerep	KB-3-1 cytotox	HT1080 IDH1KD tx	KB-V1 MDR tox	SW480 rerep	HT1080-NT tox
Cc1ccc(S(=O)(=O)NCc2ccccc2)cc1C(=O)N1CCCCC1	0%	i	3%	i	-1%	16%
CCn1cc(/C=C/c2cc[n+](C)cc2)c2ccccc21	16µM*	i	?	i	?	?
C/C(=N\NC(=O)c1ccccc1O)C1CC1	2%	i	-15%	i	16µM*	-29%
CCOC(=O)N(NC(=O)C(O)(C(C)C)C(C)C)c1ccccc1	-3%	i	-1%	i	-18%	0%
CCOC(=O)N1CCN(C(=O)c2ccc(N(Cc3ccc(Cl)cc3)S(C)(=O)=O)cc2)CC1	5%	i	-5%	i	1%	4%
COc1cccc(-c2cnc3c(NC=O)cc(-c4ccc(O)c(OC)c4)cn23)c1	/	?	?	i	/	?
COc1cc(OC)c(C(=O)C=Cc2ccc(OC)c(OC)c2)c(OC)c1	169%	?	?	?	18µM*	?
CCOC(=O)C1=C(C)NC(=S)NC1c1ccc(-c2ccc(Cl)cc2)o1 (stereo not drawn)	?	?	-15%	8.2µM*	19%	0%
O=C(c1c[nH]c2ccccc12)C(Cl)c1ccccc1 (stereo not drawn)	23µM*	i	?	?	?	-29%
Cc1ccc(NC(=O)CNC(=O)Cn2c(C)cc3ccccc3c2=O)cc1F	/	i	/	i	/	/
CC(=O)c1ccc(Nc2ccc(-c3ccccc3C)nn2)cc1	26µM*	i	3%	i	24%	-1%
CCC/C=N/NC(=O)c1[nH]c2c([N+](=O)[O-])cccc2c1C	6.5µM*	23µM*	?	i	18µM*	?
O=C(CN1CCCCC1)N1CCN(c2ccccc2)CC1	1%	i	12%	i	10%	3%
OC(c1cccc(CN2CCCCC2)c1)c1ncc(-c2cccc(C(F)(F)F)c2)[nH]1 (stereo not drawn)	/	i	?	i	/	21µM*
COc1ccc(N(C(=O)COc2c(C)cccc2C)S(=O)(=O)c2ccc(Cl)cc2)cc1	/	i	/	i	/	/
COc1ccc(NC(=O)COC(=O)CN2C(=O)C3CCCCC3C2=O)cc1OC (stereo not drawn)	-2%	i	-2%	i	1%	11%
CCCNC(=O)c1cc(C2CCCCN2C(=O)c2ccc(C#N)cc2)on1 (stereo not drawn)	/	i	4%	i	/	15%
CCCS(=O)(=O)NCc1cn2cccc(C)c2n1	2.6µM*	i	?	i	10µM*	10%
CCCCCn1c(=O)c2ccccc2n2c(CCl)nnc12	?	?	23µM*	?	?	23µM*
COc1cccc(-c2nc(CS(=O)(=O)CC(=O)Nc3ccc(C)c(Cl)c3)c(C)o2)c1	/	i	/	i	/	/
O=C(Cc1ccc(OCCCc2ccccc2)cc1)NO	/	i	/	i	/	/
CC1(C(=O)NCc2ccccc2Br)CCN1Cc1ccc(-c2ccccc2)o1 (stereo not drawn)	/	5.2µM*	?	21µM*	/	?
CCN(CC)CCNC(=O)c1ccc(-c2nc(CN3CCc4ccccc43)c(C)o2)cc1	/	i	/	?	/	/
COc1ccc(N2CCN(C(=N)/C(C(C)=O)=C(\C)O)CC2)cc1	-3%	i	1%	i	-7%	-1%
COc1cc(C2Nc3ccc4ncccc4c3C3=C2C(=O)CCC3)cc(OC)c1O (stereo not drawn)	?	?	8.2µM*	i	?	16µM*
SMILES	MCF10A rerep	KB-3-1 cytotox	HT1080 IDH1KD tx	KB-V1 MDR tox	SW480 rerep	HT1080-NT tox
c1ccc2nc(N3CCN(Cc4ccc5c(c4)OCO5)CC3)cnc2c1	?	i	-24%	?	?	-25%
CCNc1ccc(Br)cc(C(=O)/C=C/c2ccc(Cl)cc2)c1=O	13µM*	16µM*	?	18µM*	?	?
COc1ccc(F)cc1-c1cc(NC(C)=O)c2ncc(-c3cc(OC)c(OC)c(OC)c3)n2c1	/	7.3µM*	-2%	i	/	?
CCOc1ccc(CCNC(=O)c2ccc(C)c(-n3cnc4cccnc43)c2)cc1	/	i	/	i	/	/
CCOc1ccc(OCC)c(NC(=O)CN2CCN(c3cccc(C)c3)C(C)C2)c1 (stereo not drawn)	15µM*	?	2%	?	?	-3%
Cc1ccc(NC(=O)c2cccc3c(=O)c4c([nH]c23)CCCC4)c(C)c1	/	?	/	i	/	/
Cc1ccc(C(=O)OCC(=O)Nc2ccc(N3CCOCC3)cc2)cc1	2%	i	2%	i	-8%	1%
Cc1cccc(N(CC(=O)Nc2cccc(Cl)c2C)S(C)(=O)=O)c1C	/	i	/	i	/	/
CC(OC(=O)c1ccc(Cl)nc1)C(=O)Nc1ccc(S(=O)(=O)N2CCCC2)cc1 (stereo not drawn)	4%	i	3%	?	-6%	-2%
Fc1ccc(CNC(=S)Nc2cccc(Cl)c2)cc1	16µM*	i	-26%	i	5%	?
Cc1ccccc1N1CCN(CCC(=O)Nc2ccc(F)cc2)CC1	2%	?	-2%	18µM*	18%	0%
CC(=O)c1ccc(OC(C)c2nc3ccccc3s2)cc1 (stereo not drawn)	-5%	i	6%	i	4%	0%
CCOC(=O)/C(C#N)=C/c1c(OCC)n(CC)c2ccccc12	15%	i	-1%	7.3µM*	14%	4%
Cc1ccc(CNc2ccc(S(=O)(=O)N3CCOCC3)cc2[N+](=O)[O-])cc1	12%	i	-8%	5.2µM*	11%	0%
O=C(Nc1cc(NC(=O)c2ccccc2F)ccc1Cl)c1ccccc1	16%	i	2%	i	?	17%
CCOC(=O)C1CCN(C(=O)c2cccc(N3C(=O)NC4CC3(C)Oc3ccc(C)cc34)c2)CC1 (stereo not drawn)	-2%	i	1%	i	-21%	-3%
O=C(NC(=S)Nc1ccc2ncccc2c1)c1ccccc1	10%	?	-13%	i	-6%	0%
CN(C(=O)CSc1nc2ccc([N+](=O)[O-])cc2s1)C1CCS(=O)(=O)C1 (stereo not drawn)	0%	i	-1%	i	?	-1%
